The text below walks through data of the supplement of paper PMC10849652.

Common to all, as to assay: log2 fold change, soluble protein after heating vs DMSO (PISA); higher = thermal stabilisation; K562 lysate, 10 uM; active = over 0.2 and 3.5 SD of the protein, either way, in both replicates (recomputed)
Compound in test [1]: CCCS(=O)(=O)Nc1ccc(F)c(C(=O)c2c[nH]c3ncc(-c4ccc(Cl)cc4)cc23)c1F [vemurafenib]
The gist of the method: (§1)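 K562 pellets were dounce-homogenised in PBS pH 7.4 with 1 mM MgCl2, and the crude extract at 1 mg/mL protein was treated with 10 μM compound for 30 min. Aliquots were heated for 3 min across 48°C-58°C, pooled, and brought to 0.5% NP-40 at 4°C; soluble protein was the supernatant after 21,000xg for 90 min. Soluble protein was quantified by TMTpro 16plex LC-MS/MS with channel sums equalised, and reported as log2 fold change in thermal stability against DMSO controls, with values from duplicates.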

Compound in test [2]: CCCS(=O)(=O)Nc1ccc(F)c(C(=O)c2c[nH]c3ncc(Cl)cc23)c1F
The gist of the method:
as §1

Compound in test [3]: CCN(CCCOc1ccc2c(Nc3cc(CC(=O)Nc4cccc(F)c4)[nH]n3)ncnc2c1)CCOP(=O)(O)O [barasertib]
The gist of the method:
as §1

Compound in test [4]: CC[C@@H]1C(=O)N(C)c2cnc(Nc3ccc(C(=O)NC4CCN(C)CC4)cc3OC)nc2N1C1CCCC1
The gist of the method:
as §1

Compound in test [5]: CC[C@@H]1C(=O)N(C)c2cnc(Nc3ccc(C(=O)N[C@H]4CC[C@H](N5CCN(CC6CC6)CC5)CC4)cc3OC)nc2N1C(C)C [volasertib]
The gist of the method:
as §1

Compound in test [6]: CCn1c(C(=O)N(C2CC2)C2CC2)cc2c3c(ncn3C)c(Nc3cc(C)n(C)n3)nc21
The gist of the method: as §1

Compound in test [7]: CCn1cc(-c2ccnc3[nH]c(-c4cccc(CN(C)C)c4)cc23)c(-c2ccc(NC(=O)N(C)C)cc2)n1
The gist of the method:
as §1

Compound in test [8]: CN1CCC(CNc2ccc3ncc(-c4cccc(OC(F)(F)F)c4)n3n2)CC1
The gist of the method: as §1

Compound in test [9]: CN1CCN(CCOc2cc(OC3CCOCC3)c3c(Nc4c(Cl)ccc5c4OCO5)ncnc3c2)CC1 [saracatinib]
The gist of the method: as §1

Compound in test [10]: CN1CCN(c2nc(C3=C(c4c[nH]c5ccccc45)C(=O)NC3=O)c3ccccc3n2)CC1 [sotrastaurin]
The gist of the method: as §1

Targets with a hit are over-represented here; the source holds about 8,800 in all. About 0.5% of all pairs of compound and target were hits. Values without a mark were called inactive.

Chain of UniProt O95628 (O95628 whole entry, looked up): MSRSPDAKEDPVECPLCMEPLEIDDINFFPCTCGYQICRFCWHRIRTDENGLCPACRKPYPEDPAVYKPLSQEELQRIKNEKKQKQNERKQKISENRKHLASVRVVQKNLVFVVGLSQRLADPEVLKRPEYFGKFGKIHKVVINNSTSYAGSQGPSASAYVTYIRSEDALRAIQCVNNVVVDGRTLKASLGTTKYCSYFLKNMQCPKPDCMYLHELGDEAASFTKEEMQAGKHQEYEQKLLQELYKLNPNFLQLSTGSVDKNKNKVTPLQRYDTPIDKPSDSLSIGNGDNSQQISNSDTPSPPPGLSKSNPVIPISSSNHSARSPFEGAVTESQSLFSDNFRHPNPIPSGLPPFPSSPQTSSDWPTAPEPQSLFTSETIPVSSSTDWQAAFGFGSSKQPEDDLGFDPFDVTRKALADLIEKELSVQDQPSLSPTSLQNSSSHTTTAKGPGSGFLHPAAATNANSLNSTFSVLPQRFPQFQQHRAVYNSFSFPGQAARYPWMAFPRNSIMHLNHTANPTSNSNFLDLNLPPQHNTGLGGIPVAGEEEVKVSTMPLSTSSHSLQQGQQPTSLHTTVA
Chain of UniProt Q8TB03 (Q8TB03 whole entry, looked up): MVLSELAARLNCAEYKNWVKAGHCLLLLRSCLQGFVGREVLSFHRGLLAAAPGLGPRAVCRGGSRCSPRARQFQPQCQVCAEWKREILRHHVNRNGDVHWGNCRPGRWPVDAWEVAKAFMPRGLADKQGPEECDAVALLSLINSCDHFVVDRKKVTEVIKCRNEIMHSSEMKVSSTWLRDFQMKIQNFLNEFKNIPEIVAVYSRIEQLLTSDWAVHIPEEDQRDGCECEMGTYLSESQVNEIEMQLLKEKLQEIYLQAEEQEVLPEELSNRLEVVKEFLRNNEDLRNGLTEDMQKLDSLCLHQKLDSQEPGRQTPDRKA
Chain of UniProt Q14746 (Q14746 whole entry, looked up): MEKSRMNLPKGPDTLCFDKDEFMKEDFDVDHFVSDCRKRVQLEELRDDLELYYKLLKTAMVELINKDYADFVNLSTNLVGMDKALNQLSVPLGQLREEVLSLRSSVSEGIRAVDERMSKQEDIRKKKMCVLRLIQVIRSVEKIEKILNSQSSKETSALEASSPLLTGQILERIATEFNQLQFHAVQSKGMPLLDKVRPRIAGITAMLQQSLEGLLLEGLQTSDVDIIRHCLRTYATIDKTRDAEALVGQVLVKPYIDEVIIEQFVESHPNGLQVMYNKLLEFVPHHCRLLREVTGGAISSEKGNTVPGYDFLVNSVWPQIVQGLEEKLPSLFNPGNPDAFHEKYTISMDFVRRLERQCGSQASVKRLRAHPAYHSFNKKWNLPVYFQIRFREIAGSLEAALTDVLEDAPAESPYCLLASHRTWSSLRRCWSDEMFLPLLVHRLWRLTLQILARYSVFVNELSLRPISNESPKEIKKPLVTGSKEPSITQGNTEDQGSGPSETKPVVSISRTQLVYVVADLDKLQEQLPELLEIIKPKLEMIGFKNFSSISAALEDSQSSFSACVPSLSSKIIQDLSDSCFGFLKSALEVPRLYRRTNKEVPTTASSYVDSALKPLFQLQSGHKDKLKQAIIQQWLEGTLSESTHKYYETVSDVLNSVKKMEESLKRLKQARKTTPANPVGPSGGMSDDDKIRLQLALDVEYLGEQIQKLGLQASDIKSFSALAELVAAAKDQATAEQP
Chain of UniProt O00148 (O00148 whole entry, looked up): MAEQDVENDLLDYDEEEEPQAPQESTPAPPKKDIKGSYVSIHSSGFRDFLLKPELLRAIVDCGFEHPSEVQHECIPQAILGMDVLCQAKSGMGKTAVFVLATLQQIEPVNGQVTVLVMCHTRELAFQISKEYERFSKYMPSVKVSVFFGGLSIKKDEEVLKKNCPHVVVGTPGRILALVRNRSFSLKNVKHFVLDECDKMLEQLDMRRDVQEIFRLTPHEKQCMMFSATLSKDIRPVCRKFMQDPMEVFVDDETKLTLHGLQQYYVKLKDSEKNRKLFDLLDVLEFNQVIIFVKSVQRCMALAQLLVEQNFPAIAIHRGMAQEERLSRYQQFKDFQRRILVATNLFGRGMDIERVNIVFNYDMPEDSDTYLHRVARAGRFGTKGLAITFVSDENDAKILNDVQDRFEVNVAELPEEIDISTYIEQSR
Chain of UniProt O96017 (O96017 whole entry, looked up): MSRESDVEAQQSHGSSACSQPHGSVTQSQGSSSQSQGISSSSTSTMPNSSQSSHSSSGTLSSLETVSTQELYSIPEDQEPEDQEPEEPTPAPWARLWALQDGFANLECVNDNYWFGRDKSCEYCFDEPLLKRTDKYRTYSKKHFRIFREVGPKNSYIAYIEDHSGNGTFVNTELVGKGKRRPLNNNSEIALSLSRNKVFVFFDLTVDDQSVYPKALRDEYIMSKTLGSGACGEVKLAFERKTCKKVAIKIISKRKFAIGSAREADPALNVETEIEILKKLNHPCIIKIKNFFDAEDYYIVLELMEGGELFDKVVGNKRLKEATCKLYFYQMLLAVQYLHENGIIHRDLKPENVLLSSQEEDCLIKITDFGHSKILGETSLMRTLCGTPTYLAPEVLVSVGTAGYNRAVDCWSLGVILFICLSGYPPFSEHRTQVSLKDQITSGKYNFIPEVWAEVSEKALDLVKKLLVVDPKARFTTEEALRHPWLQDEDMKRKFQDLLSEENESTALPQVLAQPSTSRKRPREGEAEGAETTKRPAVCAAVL
Chain of UniProt Q92989 (Q92989 whole entry, looked up): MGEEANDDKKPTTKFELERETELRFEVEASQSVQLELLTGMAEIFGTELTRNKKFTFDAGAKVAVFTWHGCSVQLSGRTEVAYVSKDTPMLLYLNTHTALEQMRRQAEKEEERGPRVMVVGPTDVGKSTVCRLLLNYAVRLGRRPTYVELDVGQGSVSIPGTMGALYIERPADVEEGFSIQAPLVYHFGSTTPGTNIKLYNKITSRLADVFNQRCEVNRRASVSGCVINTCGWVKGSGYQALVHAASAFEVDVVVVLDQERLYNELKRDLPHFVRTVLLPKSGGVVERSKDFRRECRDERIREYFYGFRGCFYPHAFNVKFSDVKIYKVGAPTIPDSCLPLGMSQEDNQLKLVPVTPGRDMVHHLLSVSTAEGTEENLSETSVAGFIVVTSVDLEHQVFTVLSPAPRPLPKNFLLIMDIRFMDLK
Chain of UniProt Q5EBM0 (Q5EBM0 whole entry, looked up): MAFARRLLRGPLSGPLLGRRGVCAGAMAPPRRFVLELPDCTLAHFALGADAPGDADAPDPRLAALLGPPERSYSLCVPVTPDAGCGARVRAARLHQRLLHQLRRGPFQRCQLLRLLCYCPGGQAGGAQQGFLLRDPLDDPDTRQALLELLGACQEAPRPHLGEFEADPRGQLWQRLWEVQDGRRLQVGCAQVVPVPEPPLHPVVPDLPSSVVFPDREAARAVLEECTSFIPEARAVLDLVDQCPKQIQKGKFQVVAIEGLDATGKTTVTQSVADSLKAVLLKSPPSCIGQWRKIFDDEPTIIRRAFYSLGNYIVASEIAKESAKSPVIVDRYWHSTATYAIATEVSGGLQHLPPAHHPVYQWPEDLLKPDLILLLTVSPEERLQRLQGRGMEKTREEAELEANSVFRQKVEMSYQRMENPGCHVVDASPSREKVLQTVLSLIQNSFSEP
Chain of UniProt Q96KA5 (Q96KA5 whole entry, looked up): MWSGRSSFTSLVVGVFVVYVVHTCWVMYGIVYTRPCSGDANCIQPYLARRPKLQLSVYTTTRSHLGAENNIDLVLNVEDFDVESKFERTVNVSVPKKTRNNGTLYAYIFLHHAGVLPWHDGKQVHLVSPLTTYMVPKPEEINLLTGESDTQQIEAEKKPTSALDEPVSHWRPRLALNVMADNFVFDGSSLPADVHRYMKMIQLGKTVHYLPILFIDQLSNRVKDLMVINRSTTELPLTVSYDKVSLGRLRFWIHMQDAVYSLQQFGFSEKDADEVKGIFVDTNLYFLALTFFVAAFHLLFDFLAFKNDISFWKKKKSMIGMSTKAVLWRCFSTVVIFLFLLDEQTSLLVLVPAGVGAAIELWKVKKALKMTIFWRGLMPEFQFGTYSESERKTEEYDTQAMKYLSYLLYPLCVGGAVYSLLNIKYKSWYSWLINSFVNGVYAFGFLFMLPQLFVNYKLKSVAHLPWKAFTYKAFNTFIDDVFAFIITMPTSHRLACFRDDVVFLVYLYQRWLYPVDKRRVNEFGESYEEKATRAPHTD
Chain of UniProt Q8WYQ5 (Q8WYQ5 whole entry, looked up): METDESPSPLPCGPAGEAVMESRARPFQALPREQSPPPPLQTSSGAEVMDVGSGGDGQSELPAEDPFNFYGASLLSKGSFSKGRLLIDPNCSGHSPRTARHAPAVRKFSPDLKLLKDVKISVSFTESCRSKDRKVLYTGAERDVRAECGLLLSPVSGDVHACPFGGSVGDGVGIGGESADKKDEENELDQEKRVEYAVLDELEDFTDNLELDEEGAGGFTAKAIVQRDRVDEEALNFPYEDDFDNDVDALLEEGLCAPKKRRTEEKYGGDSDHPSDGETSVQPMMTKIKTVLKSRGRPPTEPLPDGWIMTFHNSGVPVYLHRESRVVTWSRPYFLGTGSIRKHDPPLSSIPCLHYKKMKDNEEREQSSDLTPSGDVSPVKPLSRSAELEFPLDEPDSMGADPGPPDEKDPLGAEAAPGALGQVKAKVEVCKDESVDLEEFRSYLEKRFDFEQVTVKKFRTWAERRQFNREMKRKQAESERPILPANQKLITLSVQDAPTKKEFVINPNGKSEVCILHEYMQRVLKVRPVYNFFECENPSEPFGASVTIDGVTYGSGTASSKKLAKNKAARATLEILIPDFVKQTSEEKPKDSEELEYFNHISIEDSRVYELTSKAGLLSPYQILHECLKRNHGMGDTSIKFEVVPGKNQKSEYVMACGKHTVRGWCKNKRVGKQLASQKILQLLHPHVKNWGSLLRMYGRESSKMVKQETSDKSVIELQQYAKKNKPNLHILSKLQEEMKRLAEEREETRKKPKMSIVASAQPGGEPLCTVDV

CLCN3 (UniProt P51790): the log2 fold change is -0.096 in test [1]; -0.076 in test [2]; 0.014 in test [3]; -0.178 in [4]; -0.025 in test [5]; 0.034 in test [6]. In addition, the log2 fold change in [7] was 0.009; in test [8], 0.004; in [9], 0.01; in [10], -0.017.

With CSNK2A1 (UniProt P68400), the log2 fold change in test [1] was -0.124; in test [2] it was 0.017; in test [3] it was -0.025; in test [4], -0.057; in test [5], -0.039; in test [6], 0.006. Besides, the log2 fold change in [7] is -0.009; in test [8] it was 0.165; in [9], -0.028; in test [10] it was 0.019.

Consider CHEK2 (UniProt O96017), for which the log2 fold change in [1] was -0.059; in test [2], 0.042; in test [3] it was 0.087; in test [4], -0.06; in [5] it was -0.044; in test [6], 0.051. Further, the log2 fold change in [7] is 0.08; in test [8], -0.057; in test [9], -0.036; in test [10] it was 0.

Consider CMPK2 (UniProt Q5EBM0), for which the log2 fold change in test [1] is 0.026; in test [2], 0.048; in [3] it was 0.155; in [4], 0.018; in test [5], 0.015; in test [6], -0.03. Besides, the log2 fold change in test [7] was -0.001; in test [8], 0.007; in test [9], 0.006; in test [10], -0.019.

Take DFFB (UniProt O76075): the log2 fold change was 0.022 in [1]; 0.044 in test [2]; -0.064 in test [3]; 0.037 in test [4]; -0.012 in test [5]; 0.1 in test [6]. Besides, the log2 fold change in test [7] is -0.024; in test [8], 0.061; in test [9] it was 0.042; in [10], 0.06.

On to COG2 (UniProt Q14746), for which the log2 fold change in test [1] is 0.023; in [2], 0.012; in test [3] it was 0.077; in test [4], -0.052; in [5], -0.088; in test [6] it was 0.106. Further, the log2 fold change was 0.032 in test [7], -0.093 in test [8], 0.002 in test [9] and 0.037 in [10].

As for CLUH, A0A494C0R8, the log2 fold change in test [1] is -0.11; in test [2], 0.027; in test [3], -0.092; in [4], 0.097; in [5], -0.005; in test [6], 0. Further, the log2 fold change in [7] is 0.59 (active); in test [8] it was -0.047; in test [9], 0.03; in [10] it was 0.051.

As for DHRS11 (UniProt Q6UWP2), the log2 fold change was 0.015 in test [1]; 0.007 in test [2]; 0 in test [3]; -0.019 in [4]; -0.026 in [5]; 0.023 in test [6]. The log2 fold change in test [7] was -0.03; in test [8], 0.025; in test [9], 0.013; in test [10], 0.004.

Turning to DGCR8 (UniProt Q8WYQ5), the log2 fold change in [1] was -0.022; in test [2], 0.031; in test [3], 0.062; in test [4], -0.046; in test [5], -0.021; in [6], 0.015. The log2 fold change in [7] is -0.052; in test [8] it was 0.066; in test [9], 0.042; in [10], 0.04.

For CNOT4 isoform 9 (UniProt O95628), the log2 fold change in test [1] is 0.027; in [2], 0.014; in test [3] it was -0.195; in test [4], 0.028; in test [5], -0.03; in test [6], 0.015. The log2 fold change is -1.23 (active) in test [7], 0.22 in [8], 0.1 in test [9] and 0.075 in test [10].

With DDX39A (UniProt O00148), the log2 fold change in test [1] is 0.021; in [2], 0.021; in test [3], 0.047; in [4], -0.049; in [5], -0.071; in [6], -0.028. Moreover, the log2 fold change in test [7] is -0.041; in [8], -0.027; in test [9] it was -0.032; in test [10], -0.002.

Consider CLPTM1L (UniProt Q96KA5), for which the log2 fold change in [1] was -0.006; in test [2], 0.049; in [3], 0.079; in [4], 0.067; in test [5], -0.043; in [6], 0.012. Also, the log2 fold change in test [7] was -0.099; in [8], 0.016; in test [9] it was 0.049; in test [10] it was -0.001.

As to CMSS1 (UniProt Q9BQ75), the log2 fold change in test [1] was -0.011; in test [2] it was 0.005; in [3], 0.023; in test [4], -0.007; in [5], -0.011; in test [6] it was 0. The log2 fold change in [7] was 0.212; in test [8], -0.086; in [9] it was 0.007; in [10], -0.003.

Turning to CLP1 (UniProt Q92989), the log2 fold change in test [1] is -0.035; in [2] it was 0; in test [3], 0.03; in [4], -0.045; in test [5] it was -0.05; in [6], 0.015. Further, the log2 fold change in test [7] is -0.13; in test [8], 0.096; in [9], 0.115; in [10], 0.036.

As to CXorf38 (UniProt Q8TB03), the log2 fold change in [1] was 0.017; in test [2] it was -0.015; in test [3], -0.024; in [4], 0.038; in test [5] it was 0.013; in test [6], -0.027. Moreover, the log2 fold change was -0.059 in test [7], 0.04 in test [8], 0.105 in test [9] and 0.018 in [10].
